Laboratory results from PubChem BioAssay (NCI).
This is part of a sample that, as a whole, favours compounds with a hit. Of some 83,000 tested, about 20% had one in any assay.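 Interpretation: 100, growth as untreated; towards 0, rising growth inhibition; 0, no net growth; 0 to -100, cell death. Compounds scoring below 10 were considered active.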 The source made the active and inactive calls.

What was measured:
Test in all cases: NCI-60 one-dose screen, 48 h (100 = growth as untreated, 0 = no growth, -100 = all killed)
Settings in all cases: 10 µM
HT29 colon = tested on: HT29 colon
SNB-75 CNS = tested on: SNB-75 CNS
SNB-19 CNS = tested on: SNB-19 CNS
U251 CNS = tested on: U251 CNS
PC-3 prostate = tested on: PC-3 prostate
SK-MEL-5 melanoma = tested on: SK-MEL-5 melanoma
UACC-62 melanoma = tested on: UACC-62 melanoma
LOX IMVI melanoma = tested on: LOX IMVI melanoma
SK-MEL-28 melanoma = tested on: SK-MEL-28 melanoma
SK-MEL-2 melanoma = tested on: SK-MEL-2 melanoma

Measured: growth

Nc1ccn(C2CC(O)C(CO)O2)c(=O)n1 (stereo not given)
inactive: HT29 colon 110% | SNB-75 CNS 97.5% | SNB-19 CNS 99.7% | U251 CNS 105% | PC-3 prostate 99.4% | SK-MEL-5 melanoma 105% | UACC-62 melanoma 100% | LOX IMVI melanoma 104% | SK-MEL-28 melanoma 120% | SK-MEL-2 melanoma 87.8%

CC/C(C)=C(\C)C(=O)O
inactive: HT29 colon 106% | SNB-75 CNS 94.5% | SNB-19 CNS 112% | U251 CNS 105% | PC-3 prostate 104% | SK-MEL-5 melanoma 103% | UACC-62 melanoma 112% | LOX IMVI melanoma 92.7% | SK-MEL-28 melanoma 111% | SK-MEL-2 melanoma 102%

CC/C(=C(/c1ccc(OCCN(C)C)cc1)c1ccc(OC(=O)CCCCC(=O)c2c(C)[nH]c(/C=C3\N=C(c4ccc[nH]4)C=C3OC)c2C)cc1)c1ccccc1
inactive: HT29 colon 14.3% | SNB-75 CNS 42.3% | SNB-19 CNS 91.8% | U251 CNS 43.5% | PC-3 prostate 42.3% | SK-MEL-5 melanoma 36.4% | UACC-62 melanoma 75.1% | LOX IMVI melanoma 14% | SK-MEL-28 melanoma 85.6% | SK-MEL-2 melanoma 69%

COc1ccc(OC)c(/C=C/c2nnc(Nc3ccc(Cl)cc3)o2)c1
inactive: HT29 colon 76.9% | SNB-75 CNS 15.8% | SNB-19 CNS 84.9% | U251 CNS 41.8% | PC-3 prostate 74.9% | SK-MEL-5 melanoma 69.8% | UACC-62 melanoma 75.8% | LOX IMVI melanoma 67.7% | SK-MEL-28 melanoma 92.1% | SK-MEL-2 melanoma 101%

CN1CCC2(CC1)NC(=O)c1c(c3ccc(Cl)c(Cl)c3n1C)C2C#N (stereo not given)
inactive: HT29 colon 44.8% | SNB-75 CNS 34.3% | SNB-19 CNS 77.8% | U251 CNS 90.6% | PC-3 prostate 67.1% | SK-MEL-5 melanoma 37.8% | LOX IMVI melanoma 76.6% | SK-MEL-28 melanoma 70.4% | SK-MEL-2 melanoma 99.6%
active: UACC-62 melanoma -69.4%

CCN1Cc2c(/C=C/c3ccccc3)nc3ccc(OC)cc3c2N(c2cccc(Cl)c2)C1
inactive: HT29 colon 64.2% | SNB-75 CNS 63.6% | SNB-19 CNS 93.3% | U251 CNS 76% | PC-3 prostate 20.2% | SK-MEL-5 melanoma 20.6% | UACC-62 melanoma 52.3% | LOX IMVI melanoma 73% | SK-MEL-28 melanoma 95.9% | SK-MEL-2 melanoma 77.5%

COc1cc(NC(=O)CCSc2nc3ccc(Cl)cc3c(=O)n2Cc2ccccc2)cc(OC)c1OC
inactive: HT29 colon 76.2% | SNB-75 CNS 36.6% | SNB-19 CNS 92.1% | U251 CNS 70.2% | PC-3 prostate 43.4% | SK-MEL-5 melanoma 74.8% | UACC-62 melanoma 53.4% | LOX IMVI melanoma 91.1% | SK-MEL-28 melanoma 70.7% | SK-MEL-2 melanoma 73.7%

COc1ccc(-c2nc3ncccn3c2-c2nnc(-c3ccsc3C)o2)cc1
inactive: HT29 colon 103% | SNB-75 CNS 17.5% | SNB-19 CNS 68.9% | U251 CNS 72.4% | PC-3 prostate 83.6% | SK-MEL-5 melanoma 81% | UACC-62 melanoma 78.3% | LOX IMVI melanoma 88.4% | SK-MEL-28 melanoma 78.2% | SK-MEL-2 melanoma 90.5%

COc1cc2cc3c(nc2cc1OC)CCN3Cc1ccc(NC(=O)Nc2ccc(F)cc2F)cc1
inactive: HT29 colon 103% | SNB-75 CNS 86.4% | SNB-19 CNS 76.8% | U251 CNS 91.8% | PC-3 prostate 68.8% | SK-MEL-5 melanoma 86.1% | UACC-62 melanoma 69% | LOX IMVI melanoma 88.6% | SK-MEL-28 melanoma 95.7% | SK-MEL-2 melanoma 88.2%

O=C1/C(=C\c2ccc(F)cc2)CN(C(=O)c2ccccc2F)C/C1=C\c1ccc(F)cc1
active: HT29 colon -37% | U251 CNS -63% | PC-3 prostate -34.3% | SK-MEL-5 melanoma -58.6% | UACC-62 melanoma -77.6% | LOX IMVI melanoma -80.8% | SK-MEL-28 melanoma -72.5%
inactive: SNB-75 CNS 52.9% | SNB-19 CNS 33.4% | SK-MEL-2 melanoma 30.4%

NC(=O)CC1(c2ccccc2)CCCCC1
inactive: HT29 colon 104% | SNB-75 CNS 95.3% | SNB-19 CNS 105% | U251 CNS 102% | PC-3 prostate 99.4% | SK-MEL-5 melanoma 106% | UACC-62 melanoma 107% | LOX IMVI melanoma 96.1% | SK-MEL-28 melanoma 110% | SK-MEL-2 melanoma 102%

CC(C)=CCc1cc(O)cc2c1OC(C=C(C)C)C1=C2C(=O)C2=C(C1=O)S(=O)(=O)CCN2 (stereo not given)
active: U251 CNS -14.3% | PC-3 prostate 6.32% | UACC-62 melanoma 9.11% | LOX IMVI melanoma 4.91%
inactive: HT29 colon 64.8% | SNB-75 CNS 72.2% | SNB-19 CNS 46.2% | SK-MEL-5 melanoma 16.2% | SK-MEL-28 melanoma 36.8% | SK-MEL-2 melanoma 28.8%

COc1cc2cc3c(nc2cc1OC)CCN3Cc1ccc(NC(=O)c2ccc(Cl)c(C(F)(F)F)c2)cc1
inactive: HT29 colon 105% | SNB-75 CNS 61.7% | SNB-19 CNS 86.6% | U251 CNS 84.6% | PC-3 prostate 69.6% | SK-MEL-5 melanoma 85% | UACC-62 melanoma 79.9% | LOX IMVI melanoma 89.9% | SK-MEL-28 melanoma 97.9% | SK-MEL-2 melanoma 108%

Cc1ccc(NC(=O)CSc2nc3ccccc3c(=O)n2CCc2ccccc2)c(C(=O)O)c1
inactive: HT29 colon 111% | SNB-75 CNS 84.3% | SNB-19 CNS 105% | U251 CNS 101% | PC-3 prostate 97.8% | SK-MEL-5 melanoma 105% | UACC-62 melanoma 99.9% | LOX IMVI melanoma 99.6% | SK-MEL-28 melanoma 108% | SK-MEL-2 melanoma 89.8%

NC1=NC(=O)C(c2ccccc2)(c2ccccc2)S1
inactive: HT29 colon 106% | SNB-75 CNS 107% | SNB-19 CNS 105% | U251 CNS 99.4% | PC-3 prostate 103% | SK-MEL-5 melanoma 110% | UACC-62 melanoma 98.2% | LOX IMVI melanoma 101% | SK-MEL-28 melanoma 101% | SK-MEL-2 melanoma 101%

Cc1cs/c(=N\NC(=O)c2cc(-c3cc4ccccc4o3)nn2-c2ccccc2)n1-c1ccccc1
inactive: HT29 colon 93.6% | SNB-75 CNS 89.7% | SNB-19 CNS 92.8% | U251 CNS 87.6% | PC-3 prostate 114% | SK-MEL-5 melanoma 42.5% | UACC-62 melanoma 79.6% | LOX IMVI melanoma 82.7% | SK-MEL-28 melanoma 102% | SK-MEL-2 melanoma 91.6%

Cc1cccc(NC2=C(C#N)C(=O)NC3(CCCC3)S2)c1
inactive: HT29 colon 103% | SNB-75 CNS 90.7% | SNB-19 CNS 94.2% | U251 CNS 97.4% | PC-3 prostate 105% | SK-MEL-5 melanoma 95.7% | UACC-62 melanoma 98.7% | LOX IMVI melanoma 96.5% | SK-MEL-28 melanoma 105% | SK-MEL-2 melanoma 98.2%

COc1cccc(NC(=O)c2sc3nc4c(cc3c2N)C(O)CCC4)c1 (stereo not given)
active: HT29 colon 4.69%
inactive: SNB-75 CNS 44.6% | SNB-19 CNS 49.5% | U251 CNS 10.6% | PC-3 prostate 25.4% | SK-MEL-5 melanoma 25.1% | UACC-62 melanoma 48.9% | LOX IMVI melanoma 25.8% | SK-MEL-28 melanoma 56% | SK-MEL-2 melanoma 49.5%

Cc1cc(Cl)nc(N(CCCNc2ccnc3cc(Cl)ccc23)Cc2cccs2)n1
active: HT29 colon 1.59% | U251 CNS 8.68% | SK-MEL-5 melanoma -74.3% | LOX IMVI melanoma -1.18%
inactive: SNB-75 CNS 55.6% | SNB-19 CNS 42.9% | PC-3 prostate 10.1% | UACC-62 melanoma 10% | SK-MEL-28 melanoma 16.1% | SK-MEL-2 melanoma 16.9%

Cc1cc(C)c(NC(=O)c2sc3nc4c(cc3c2N)C(=O)CCC4)c(C)c1
active: HT29 colon 0.48% | SNB-75 CNS 0%
inactive: SNB-19 CNS 40.2% | U251 CNS 21.1% | PC-3 prostate 23.5% | SK-MEL-5 melanoma 11.3% | UACC-62 melanoma 23.2% | LOX IMVI melanoma 50.6% | SK-MEL-28 melanoma 56% | SK-MEL-2 melanoma 36.1%

O=C(O)c1ccc(P(=O)(O)O)c([N+](=O)[O-])c1
inactive: HT29 colon 101% | SNB-75 CNS 87.1% | SNB-19 CNS 107% | U251 CNS 95.1% | PC-3 prostate 97.7% | SK-MEL-5 melanoma 95.3% | UACC-62 melanoma 108% | LOX IMVI melanoma 102% | SK-MEL-28 melanoma 110% | SK-MEL-2 melanoma 117%

Cc1cc(=O)n2nnc3c4ccccc4ccc3n12
inactive: HT29 colon 85.4% | SNB-75 CNS 102% | SNB-19 CNS 94.9% | U251 CNS 97% | PC-3 prostate 62.5% | SK-MEL-5 melanoma 88.5% | UACC-62 melanoma 79.9% | LOX IMVI melanoma 89.3% | SK-MEL-28 melanoma 98.2% | SK-MEL-2 melanoma 113%

O=c1cc(-c2ccccc2)[nH]n1-c1nc2ccccc2[nH]1
inactive: HT29 colon 87.1% | SNB-75 CNS 64.4% | SNB-19 CNS 53.1% | U251 CNS 31.7% | PC-3 prostate 56.6% | SK-MEL-5 melanoma 34.1% | UACC-62 melanoma 36.5% | LOX IMVI melanoma 27.8% | SK-MEL-28 melanoma 74.1% | SK-MEL-2 melanoma 68.5%

CN(Cc1ccccc1)Cc1ccc([N+](=O)[O-])cc1I
inactive: HT29 colon 93.8% | SNB-75 CNS 94.7% | SNB-19 CNS 91.6% | U251 CNS 89.4% | PC-3 prostate 90.5% | SK-MEL-5 melanoma 93.5% | UACC-62 melanoma 94.2% | LOX IMVI melanoma 102% | SK-MEL-28 melanoma 97.1% | SK-MEL-2 melanoma 95.3%

c1ccc2c(c1)oc1c3c(ccc12)NCCC3
inactive: HT29 colon 95.1% | SNB-75 CNS 97.1% | SNB-19 CNS 108% | U251 CNS 90.7% | PC-3 prostate 91.5% | SK-MEL-5 melanoma 94.1% | UACC-62 melanoma 84.2% | LOX IMVI melanoma 96.6% | SK-MEL-28 melanoma 107% | SK-MEL-2 melanoma 97.5%

Nc1nc(Nc2ccccc2)n[nH]1
inactive: HT29 colon 105% | SNB-75 CNS 90.6% | SNB-19 CNS 94.6% | U251 CNS 100% | PC-3 prostate 116% | SK-MEL-5 melanoma 106% | UACC-62 melanoma 90.7% | LOX IMVI melanoma 100% | SK-MEL-28 melanoma 109% | SK-MEL-2 melanoma 103%

O=C1/C(=C\c2ccc(F)cc2)CN(C(=O)c2ccccc2)C/C1=C\c1ccc(F)cc1
active: HT29 colon -50.9% | U251 CNS -25% | UACC-62 melanoma 4.27% | LOX IMVI melanoma -55.9%
inactive: SNB-75 CNS 48.1% | SNB-19 CNS 61.3% | PC-3 prostate 22.1% | SK-MEL-5 melanoma 34.3% | SK-MEL-28 melanoma 34.8% | SK-MEL-2 melanoma 54.8%
